Data: the supplement of paper PMC10338343
± gives the standard deviation.

test system: MILI (PIWIL2) piRISC loaded with piRNA #1 (26 nt); assay: pre-steady-state target cleavage rate (min^-1); guide: piRNA #1 5'p-UGAGGUAGUAGGUUGUAUAGUAUCCA; MIWI and MILI are mouse PIWI proteins and EfPiwi is from a freshwater sponge; tags in brackets are library labels; higher = faster piRNA-guided slicing of the target; conditions: auxiliary factor: 500 nM mouse GTSF1
Method in brief: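 Cleave-'n-Seq: 1 nM active affinity-purified piRISC with one synthetic guide and 0.1 nM transcribed, DNA-blocked target RNA library were mixed, with or without 500 nM GTSF1 partner protein, in HEPES–potassium acetate buffer at 33 °C for 0–8 or 0–960 min. Uncleaved targets were sequenced and normalised to depth and to weakly complementary targets, three trials were pooled, and k3 was capped at 0.0001 min^-1. The pre-steady-state cleavage rate was fitted […].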

Row | Sequence | pre-steady-state target cleavage rate
1 | GGAGAGGAUACUAUACAUCCUACUACCUGA | 0.00529 ± 0.0032
2 | GGAGACCUUACUUAACAACCUACUACCUCA | 0.101 ± 0.016
3 | GGAGACCUAACAUAACAACCUACUACCUCA | 0.0321 ± 0.011
4 | GGAGACCUAUGAUAUGUUGCUACUACCUAA | < 0.0001
5 | GGAGACCUAUGAUAACAACCUACUGCCUCA | 0.00428 ± 0.0031
6 | GGAGACCUAUGAUAUGUACCUACUACCCCA | < 0.0001
7 | GGAGACCUAUGAUUACAUCCAACUACCUCA | 0.00328 ± 0.003
8 | GGAGACCUAUGAAUACAACCUACUACCUCCA | 0.0129 ± 0.0043
9 | GGAGACCUUACUAUACAACCUUCUACCACA | 0.00842 ± 0.0039
10 | GGAGAGGAUACUAUACUACCUACUACGUCA | 0.0806 ± 0.01
11 | GGAGACCUAUGUAUACAACCUACUUACCUCA | 0.0503 ± 0.0043
12 | GGAGACGAUACUAUACAUCCUACAACCUCA | 0.287 ± 0.022
13 | GGAGACCUAUGUAUACAACCAACUACCUCA | 0.0033 ± 0.002
14 | GGAGACCUAUGAUAUGUUGCUGACUACCUCA | < 0.0001
15 | GGAGAGGAUACUAUACAACGAACUACCUCA | 0.0031 ± 0.0019
16 | GGAGACGAUACAAUACAACCUACUUCCUCA | 0.126 ± 0.024
17 | GGAGACGAUACUAAAGAACCUACUACCUCA | 0.166 ± 0.011
18 | GGAGACCUUACUAAACAACCUAGUACCUCA | 0.0259 ± 0.0068
19 | GGAGACCUUAGUAUACAAGCUACUACCUCA | 0.174 ± 0.012
20 | GGAGACCUUUCUUUACAACCUACUACCUCA | 0.07 ± 0.012

Row | Sequence | pre-steady-state target cleavage rate
21 | GGAGACCUAUCUUAUCAACCUACUACCUCA | 0.0106 ± 0.0025
22 | GGAGACCUAUGUAUACAACCUACUACCUUCA | 0.0648 ± 0.0099
23 | GGAGUGGAUACUUUACAACCUACUACCUGA | 0.0844 ± 0.011
24 | GGAGACCUUUCUAUUCAACCUACUACCUCA | 0.0926 ± 0.012
25 | GGAGACCUAUGAUUACAACGUACUUCCUCA | 0.00374 ± 0.0031
26 | GGAGACCUAUGUAUACAACCUACUACCCA | 0.0226 ± 0.0055
27 | GGAGACCUAUGAUAUGUUCAUACUACCUCA | < 0.0001
28 | GGAGACCUAUGAAUACAAGCUUCUACCUCA | 0.0038 ± 0.002
29 | GGAGACCUAUGUCUACAACCUACUACCUCA | 0.0245 ± 0.004
30 | GGAGACCUAACUUAUCAACCUACUACCUCA | 0.0153 ± 0.0078
31 | GGAGACCUAUGAAUACAACCUACUACCUACA | 0.00696 ± 0.0027
32 | GGAGACCUAUCUAUACAACCUAGUUCCUCA | 0.0148 ± 0.0059
33 | GGAGACCUAUGUAUACAACCUACAACCUCA | 0.0609 ± 0.0082
34 | GGAGAGGAUUCUAUACUACCUACUACCUCA | 0.161 ± 0.0097
35 | GGAGACCUAUCUAUUCAACCUACUACCUGA | 0.0654 ± 0.014
36 | GGAGACCUAUGAAUACAACUUACUACCUCA | 0.00939 ± 0.003
37 | GGAGACCUUACUAUACAACCGUACUACCUCA | 0.00868 ± 0.0053
38 | GGAGACCUAUGUAUACAACCUAAUACCUCA | 0.0196 ± 0.0049
39 | GGAGAGGAUACUAUAGAACCUACUUCCUCA | 0.00501 ± 0.0029
40 | GGAGACCUAUGUAAACAACCUACUACCUGA | 0.00535 ± 0.0019
